Reference: PubChem BioAssay (NCI)
This is part of a sample that, as a whole, favours compounds with a hit. Of some 83,000 tested, about 20% had one in any assay.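 The endpoint reported here, percent growth, reads 100 for growth as untreated, 0 for no net growth and -100 for all cells dead.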 The source made the active and inactive calls. How the source made its calls: active means growth percent below 10; inactive means the rest.

What was measured:
Experiment in all cases: NCI-60 one-dose screen, 48 h (100 = growth as untreated, 0 = no growth, -100 = all killed)
Conditions in all cases: 10 µM unless noted
NCI-H23 lung = tested on: NCI-H23 lung
NCI-H226 lung = tested on: NCI-H226 lung
NCI-H322M lung = tested on: NCI-H322M lung
HOP-62 NSCLC = tested on: HOP-62 NSCLC
NCI-H460 lung = tested on: NCI-H460 lung
NCI-H522 lung = tested on: NCI-H522 lung
786-0 renal = tested on: 786-0 renal
COLO 205 colon = tested on: COLO 205 colon
DU-145 prostate = tested on: DU-145 prostate
K-562 leukemia = tested on: K-562 leukemia
MDA-MB-231 breast = tested on: MDA-MB-231 breast
RXF 393 renal = tested on: RXF 393 renal
SF-268 CNS = tested on: SF-268 CNS
SF-295 CNS = tested on: SF-295 CNS
SF-539 CNS = tested on: SF-539 CNS
UACC-257 melanoma = tested on: UACC-257 melanoma
M14 melanoma = tested on: M14 melanoma
A549/ATCC NSCLC = tested on: A549/ATCC NSCLC
MALME-3M melanoma = tested on: MALME-3M melanoma

Measured: growth

CC(C)(C)c1ccc(C(=O)Nc2nc3ccc(O)cc3s2)cc1
inactive: NCI-H23 lung 54.8% | NCI-H226 lung 53.5% | NCI-H322M lung 54.8% | HOP-62 NSCLC 82.9% | NCI-H460 lung 19.1% | NCI-H522 lung 52.6% | DU-145 prostate 48.2% | MDA-MB-231 breast 69.5% | RXF 393 renal 46.3% | SF-268 CNS 55.9% | SF-539 CNS 38.1% | UACC-257 melanoma 31.8% | M14 melanoma 14.3%
active: 786-0 renal 2.03% | COLO 205 colon 8.14% | K-562 leukemia 8.79% | SF-295 CNS 3.43%

CC[C@]12C=CCN3CC[C@@]4(c5cc(NC(=O)COc6cc(O)c7c(=O)cc(-c8ccccc8)oc7c6)c(OC)cc5N(C)[C@H]4[C@@](O)(C(=O)OC)[C@@H]1OC(C)=O)[C@@H]32
active: NCI-H23 lung -92.9% | NCI-H226 lung -70.4% | NCI-H322M lung -51.8% | HOP-62 NSCLC -73.6% | NCI-H460 lung -57.7% | NCI-H522 lung -49.7% | A549/ATCC NSCLC -68.5% | 786-0 renal -59.9% | COLO 205 colon -81% | DU-145 prostate -33.6% | K-562 leukemia -1.41% | MDA-MB-231 breast -58.3% | RXF 393 renal -92.1% | SF-268 CNS -60.6% | SF-295 CNS -85.3% | SF-539 CNS -77.1% | UACC-257 melanoma -76.1% | M14 melanoma -75.4%

COc1cc(-c2nn(C(C)(C)C)cc2-c2ccnc(NCCCNS(=O)(=O)c3ccc(C)cc3)n2)ccc1Cl
active: RXF 393 renal 4.95%
inactive: NCI-H23 lung 84.1% | NCI-H226 lung 70.9% | NCI-H322M lung 86% | HOP-62 NSCLC 70.8% | NCI-H460 lung 86.7% | A549/ATCC NSCLC 59.7% | 786-0 renal 83.2% | COLO 205 colon 107% | DU-145 prostate 74% | K-562 leukemia 57.7% | MALME-3M melanoma 94.4% | MDA-MB-231 breast 58.4% | SF-268 CNS 63.9% | SF-295 CNS 88% | SF-539 CNS 91.3% | UACC-257 melanoma 94.6% | M14 melanoma 90.5%

COc1cc(OC)cc(C(=O)Nc2sc3c(c2C(N)=O)CCC(=O)C3)c1
active: NCI-H522 lung 5.02%
inactive: NCI-H23 lung 19.1% | NCI-H226 lung 86% | NCI-H322M lung 98.6% | HOP-62 NSCLC 60% | NCI-H460 lung 57.9% | A549/ATCC NSCLC 95.8% | 786-0 renal 85% | COLO 205 colon 47.2% | DU-145 prostate 99.4% | MDA-MB-231 breast 52.4% | RXF 393 renal 85.1% | SF-268 CNS 30.7% | SF-295 CNS 65.3% | SF-539 CNS 16.6% | UACC-257 melanoma 53.2% | M14 melanoma 22.9%

O=C(CSc1nnc(-c2ccc(Cl)cc2)n1-c1ccccc1)Nc1cccc(Cl)c1
inactive: NCI-H23 lung 49.5% | NCI-H226 lung 46.3% | NCI-H322M lung 55.5% | HOP-62 NSCLC 104% | NCI-H460 lung 47.9% | NCI-H522 lung 69.8% | 786-0 renal 28.1% | COLO 205 colon 82.1% | DU-145 prostate 64.6% | K-562 leukemia 61.9% | MALME-3M melanoma 75.9% | MDA-MB-231 breast 36.3% | RXF 393 renal 70.8% | SF-268 CNS 76.1% | SF-295 CNS 27.2% | SF-539 CNS 50.9% | UACC-257 melanoma 90.4% | M14 melanoma 72.8%

Cc1cc2nc(C(Cl)Cl)nc(-c3cccs3)n2n1
inactive: NCI-H23 lung 10.5% | NCI-H226 lung 86.7% | NCI-H522 lung 46.8% | 786-0 renal 77.5% | K-562 leukemia 35.3% | MALME-3M melanoma 39.7% | MDA-MB-231 breast 11.2% | SF-268 CNS 28.9% | SF-539 CNS 17.5% | UACC-257 melanoma 33.1%
active: NCI-H322M lung -20.6% | HOP-62 NSCLC -2.2% | NCI-H460 lung -39% | COLO 205 colon -44.3% | DU-145 prostate -26.5% | RXF 393 renal -52.9% | SF-295 CNS -9.21%

COc1ccc(/C(N)=N/C(N)=N/c2nc3ccccc3s2)cc1
inactive: NCI-H23 lung 67.8% | NCI-H226 lung 77.8% | NCI-H322M lung 98.4% | HOP-62 NSCLC 24.5% | NCI-H460 lung 82.5% | A549/ATCC NSCLC 33.1% | 786-0 renal 79% | COLO 205 colon 103% | DU-145 prostate 81% | K-562 leukemia 32.9% | MALME-3M melanoma 94.4% | MDA-MB-231 breast 76% | RXF 393 renal 65.7% | SF-268 CNS 78.9% | SF-295 CNS 52% | SF-539 CNS 90.5% | UACC-257 melanoma 98.5% | M14 melanoma 81.4%

N#C/C(=C\c1ccc(-c2ccc(Cl)cc2Cl)o1)c1ccc(F)cc1
active: NCI-H226 lung 5.86%
inactive: NCI-H23 lung 87.7% | NCI-H322M lung 93.4% | HOP-62 NSCLC 82.2% | NCI-H460 lung 90.7% | NCI-H522 lung 88.1% | 786-0 renal 94% | COLO 205 colon 100% | DU-145 prostate 102% | K-562 leukemia 92.5% | MALME-3M melanoma 98.7% | MDA-MB-231 breast 83.4% | RXF 393 renal 67.5% | SF-268 CNS 92.3% | SF-295 CNS 99.8% | SF-539 CNS 89.9% | UACC-257 melanoma 104% | M14 melanoma 95.3%
